Calls of active or inactive are those of the source. Unless noted, no rule for the calls is given here.
How the values were obtained:
[1] = HepG2 liver cancer cell viability effects, profiling panel, resazurin fluorescence, 24 h, PK04 Diversity Set (AID 1172); details: higher = more signal
[2] = basal S. cerevisiae growth modulation, no modifier, primary screen, OD600, strain BY4716, 24 h, basal condition (AID 1173); details: OD600, 24 h, higher = more signal, called active from +8 up or from −8 down
[3] = MM1S myeloma cell viability, profiling panel, resazurin fluorescence, basal, 24 h, PK04 Diversity Set (AID 1174); details: higher = more signal, called active from +8 up or from −8 down;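 also: MM1S multiple myeloma cell line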
[4] = biological target: Dihydroorotate dehydrogenase (quinone), mitochondrial (Plasmodium falciparum (isolate 3D7)) (UniProt Q08210); experiment: PfDHODH enzyme inhibitors, primary screen, biochemical, C-terminal His tag, absorbance 600 nm (AID 1175); details: DCIP absorbance 600 nm, higher = more signal, called active from +8 up or from −8 down;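 also: recombinant parasite enzyme with a five histidine tag at its C terminus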
[5] = P. aeruginosa biofilm formation inhibitors, primary screen, strain PAO1, LB-PBS medium, absorbance 600 nm (AID 1176); details: P. aeruginosa PAO1 growth/biofilm, A600, 12 h; higher = more signal
[6] = S. cerevisiae RM11-1a growth modifiers, primary screen, strain RM11-1a, OD600, basal, 24 h (AID 1177); details: OD600, 24 h, higher = more signal, called active from +8 up or from −8 down;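 also: cultures grown under basal conditions with no added stressor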
[7] = E. coli acrAB mutant growth effects, primary screen, E. coli filamentation inducers, strain DRC39, OD650, 24 h (AID 1178); details: higher = more signal, called active from +8 up or from −8 down;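 also: growth measured as culture turbidity by optical density at 650 nm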
[8] = E. coli acrAB mutant growth effects, primary screen, E. coli filamentation inducers, strain DRC39, OD650, 48 h (AID 1179);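 also: screen aims at cell division blockers that make cells filament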; details: E. coli DRC39 delta-acrAB growth, higher = more signal, called active from +8 up or from −8 down
[9] = RPMI8226 myeloma cell viability, profiling panel, resazurin fluorescence, basal, 24 h, PK04 Diversity Set (AID 1180); details: higher = more signal;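 also: RPMI8826 multiple myeloma cell line at 5000 cells per well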
[10] = biological target: E3 ubiquitin-protein ligase XIAP (Homo sapiens) (UniProt P98170); experiment: XIAP binders, primary screen, biophysical, small-molecule microarray, fluorescence 635 nm (AID 1181); details: small-molecule microarray binding, higher = more signal;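 also: score merges 667 nm emission and signal to noise over triplicate slides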
[11] = tested on: XIP peptide (Xip251-270) binding; experiment: small-molecule binders of XIP peptide, primary screen, biochemical, small-molecule microarray, fluorescence 635/667 nm, 0.1 µg/mL protein (AID 1182); details: fluorescent protein binding, 635 nm, higher = more signal, called active from +8 up or from −8 down
[12] = tested on: XIP peptide (Xip251-270); experiment: small-molecule binders of XIP peptide, primary screen, biochemical, small-molecule microarray, fluorescence 635/667 nm, 0.5 µg/mL protein (AID 1183); details: small-molecule microarray binding, fluorescence 635 nm; higher = more signal
[13] = Plasmodium falciparum growth inhibition, primary screen, strain 3D7, DAPI fluorescence, 100 nL (AID 1184);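 also: parasites grown inside human red blood cells in medium with human serum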; details: P. falciparum 3D7 growth, 3 d, higher = more signal
[14] = biological target: Homeobox protein Hox-A13 (Mus musculus) (UniProt Q62424); experiment: inhibitors of HoxA13-DNA binding, primary screen, biochemical, fluorescence polarization, labeled oligonucleotide (AID 1185); details: 15 min, higher = more signal, called active from +8 up or from −8 down
[15] = inhibitors of hydroxyurea-induced Chk1 phosphorylation, primary screen, imaging, HeLa, phospho-Chk1 antibody, percent positive cells (AID 1186); details: hydroxyurea-induced phospho-Chk1 immunofluorescence imaging, higher = more signal
[16] = inhibitors of hydroxyurea-induced Chk1 phosphorylation, primary screen, imaging, HeLa, phospho-Chk1 nuclear intensity (AID 1187); details: hydroxyurea-induced phospho-Chk1 immunofluorescence imaging, higher = more signal

Homeobox protein Hox-A13 (Mus musculus), sequence (Q62424 whole entry, looked up): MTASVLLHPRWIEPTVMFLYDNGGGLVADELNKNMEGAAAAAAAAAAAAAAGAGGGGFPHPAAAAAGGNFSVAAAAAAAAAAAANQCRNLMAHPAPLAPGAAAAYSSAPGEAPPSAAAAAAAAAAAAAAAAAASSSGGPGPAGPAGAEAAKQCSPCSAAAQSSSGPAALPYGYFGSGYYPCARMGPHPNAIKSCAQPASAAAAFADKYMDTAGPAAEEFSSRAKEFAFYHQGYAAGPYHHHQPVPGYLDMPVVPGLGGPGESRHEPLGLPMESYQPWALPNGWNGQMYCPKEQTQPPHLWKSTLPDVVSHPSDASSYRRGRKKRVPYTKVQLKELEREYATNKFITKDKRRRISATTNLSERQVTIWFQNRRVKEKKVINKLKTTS
Dihydroorotate dehydrogenase (quinone), mitochondrial (Plasmodium falciparum (isolate 3D7)), sequence (Q08210 whole entry, looked up): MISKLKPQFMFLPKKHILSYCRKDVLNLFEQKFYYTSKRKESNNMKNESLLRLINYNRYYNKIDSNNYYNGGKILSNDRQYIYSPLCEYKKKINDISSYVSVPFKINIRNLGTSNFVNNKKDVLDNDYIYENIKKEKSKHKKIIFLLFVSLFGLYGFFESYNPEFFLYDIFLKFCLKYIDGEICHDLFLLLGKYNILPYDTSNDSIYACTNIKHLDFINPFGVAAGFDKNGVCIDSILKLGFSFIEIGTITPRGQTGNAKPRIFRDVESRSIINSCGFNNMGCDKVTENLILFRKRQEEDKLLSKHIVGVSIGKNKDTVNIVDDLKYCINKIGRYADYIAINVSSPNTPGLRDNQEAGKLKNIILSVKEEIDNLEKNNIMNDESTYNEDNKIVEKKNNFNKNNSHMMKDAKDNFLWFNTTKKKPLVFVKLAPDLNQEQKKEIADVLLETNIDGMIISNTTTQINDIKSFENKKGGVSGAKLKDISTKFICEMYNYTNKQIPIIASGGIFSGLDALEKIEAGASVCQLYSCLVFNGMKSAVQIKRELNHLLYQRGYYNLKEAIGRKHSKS
E3 ubiquitin-protein ligase XIAP (Homo sapiens), sequence (P98170 whole entry, looked up): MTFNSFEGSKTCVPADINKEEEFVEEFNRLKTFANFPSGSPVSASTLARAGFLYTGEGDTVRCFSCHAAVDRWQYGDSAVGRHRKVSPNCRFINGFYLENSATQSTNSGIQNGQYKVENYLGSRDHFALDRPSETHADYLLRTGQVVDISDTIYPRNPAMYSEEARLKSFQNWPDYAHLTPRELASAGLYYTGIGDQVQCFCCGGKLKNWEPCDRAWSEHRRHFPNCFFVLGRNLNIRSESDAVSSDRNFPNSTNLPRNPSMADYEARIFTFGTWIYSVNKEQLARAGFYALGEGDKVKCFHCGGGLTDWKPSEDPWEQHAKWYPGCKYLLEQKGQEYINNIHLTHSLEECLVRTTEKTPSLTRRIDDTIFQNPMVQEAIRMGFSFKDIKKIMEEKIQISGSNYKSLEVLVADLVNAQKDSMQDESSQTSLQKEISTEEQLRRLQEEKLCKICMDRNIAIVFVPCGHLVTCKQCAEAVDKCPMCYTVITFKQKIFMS

SMILES	z-score [1]	z-score [2]	z-score [3]	composite z-score [4]	z-score [5]	z-score [6]	z-score [7]	z-score [8]	z-score [9]	composite z-score [10]	composite z-score [11]	composite z-score [12]	z-score [13]	z-score [14]	z-score [15]	z-score [16]
CC(C)[C@H]1COC(=O)N1C(=O)[C@H]1[C@@H](c2ccccc2)N(c2ccccc2)O[C@@H]1C	0.701	-1.42 (inactive)	0.517 (inactive)	-0.656 (inactive)	0.0694 (inactive)	1.46 (inactive)	0.166 (inactive)	0.703 (inactive)	1.41	0.0785	0.223 (inactive)	0.267	0.0321	-3.46 (inactive)	-0.965 (inactive)	-1.2 (inactive)
COC(=O)[C@@]1(Cc2ccc(OC)cc2)[C@H]2c3cc(C(=O)N4CCCC4)n(CCc4ccccn4)c3C[C@H]2CN1C(=O)c1ccccc1	-0.608	1.17 (inactive)	-1.55 (inactive)	-0.362 (inactive)	1.5 (inactive)	0.664 (inactive)	-0.784 (inactive)	-0.912 (inactive)	-2.73	0.0976	0.679 (inactive)	0.864	-1.77	-5.3 (inactive)	-0.235 (inactive)	-0.224 (inactive)
OCCCc1cc[n+](Cc2cccc(OC(F)(F)F)c2)cc1	0.887	-1.08 (inactive)	0.499 (inactive)	-3.59 (inactive)	0.0898 (inactive)	0.616 (inactive)	0.453 (inactive)	0.159 (inactive)	-0.326	0.337	0.307 (inactive)	0.768	-1.47	-3.06 (inactive)	-0.284 (inactive)	-0.678 (inactive)
C=CC[C@@]1(C(N)=O)N=C(c2ccc(OCCCO)cc2)O[C@@H]1c1ccccc1N=[N+]=[N-]	0.895	-1.08 (inactive)	0.694 (inactive)	0.832 (inactive)	0.401 (inactive)	0.178 (inactive)	0.951 (inactive)	-0.0342 (inactive)	0.502	0.0896	0.868 (inactive)	0.231	-1.73	-6.09 (inactive)	-0.0626 (inactive)	0.0164 (inactive)
CC(c1ccccc1)C(O)C1C=CC2C(=O)N(c3ccccc3)C(=O)C2N1Nc1ccccc1F (stereo not given)	0.677	-0.817 (inactive)	0.0907 (inactive)	0.549 (inactive)	0.533 (inactive)	-1.12 (inactive)	0.0976 (inactive)	0.669 (inactive)	1.21	0.0859	-0.093 (inactive)	0.583	-0.436	-1.51 (inactive)	-0.123 (inactive)	0.104 (inactive)
